An excerpt weighted towards active compounds, which were near 3.5% of everything screened.
TEAD-YAP block: TEAD-YAP interaction inhibition, primary screen, TEAD-YAP interaction inhibitor project, luminescence, HEK-TIYL cells; inhibition, % at 9.12 µM; 640,000 compounds, 1.4% hits; TEAD-Gal4/YAP UAS-luciferase luminescence; in the data active means inhibition above about 32%;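 further: 0% = median of test compound wells and 100% = reference inhibitor wells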
FBW7 act: FBW7 E3 ligase activators, primary screen, biochemical, AlphaScreen, human. AlphaScreen FBW7–phospho-cyclin E peptide binding, activator screen. normalized activity (activation), % at 26.1 µM. 650,000 compounds, 0.13% hits. AID 1259310, 2017; in the data active means normalized activity above about 1.9%;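 further: purified mutant Fbw7 with reduced substrate affinity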
Target sequence (Q969H0 whole entry, looked up): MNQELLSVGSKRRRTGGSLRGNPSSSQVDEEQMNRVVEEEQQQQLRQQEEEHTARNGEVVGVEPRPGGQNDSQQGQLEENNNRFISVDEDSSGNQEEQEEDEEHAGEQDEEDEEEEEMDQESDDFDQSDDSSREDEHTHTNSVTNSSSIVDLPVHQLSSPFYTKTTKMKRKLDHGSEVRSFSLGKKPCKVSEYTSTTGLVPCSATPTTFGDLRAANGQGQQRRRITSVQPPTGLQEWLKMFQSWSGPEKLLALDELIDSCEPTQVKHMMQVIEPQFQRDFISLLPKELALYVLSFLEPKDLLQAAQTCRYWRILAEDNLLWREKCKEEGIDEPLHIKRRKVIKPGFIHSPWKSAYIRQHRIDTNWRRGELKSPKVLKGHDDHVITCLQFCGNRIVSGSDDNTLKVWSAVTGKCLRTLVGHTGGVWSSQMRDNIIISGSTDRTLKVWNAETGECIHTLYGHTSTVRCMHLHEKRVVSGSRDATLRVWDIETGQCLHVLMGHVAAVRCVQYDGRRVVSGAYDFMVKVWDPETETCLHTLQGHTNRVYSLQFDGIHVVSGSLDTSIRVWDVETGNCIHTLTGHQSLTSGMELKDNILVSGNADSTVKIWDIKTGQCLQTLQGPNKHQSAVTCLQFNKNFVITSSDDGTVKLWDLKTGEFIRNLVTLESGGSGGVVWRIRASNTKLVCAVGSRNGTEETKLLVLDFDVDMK
MITF primary: MITF inhibitors, primary screen, biochemical, AlphaScreen, human. AlphaScreen MITF homodimerization, bead proximity signal. inhibition, % at 2.6 µM. 650,000 compounds, 0.91% hits; in the data active means inhibition above about 50%;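 further: 0% = vehicle wells with protein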
GPR151 ag: activators of human GPR151, primary screen, cell-based, PathHunter beta-arrestin, luminescence; G-protein coupled receptor 151 (Homo sapiens), Q8TDV0; activation, % at 11.2 µM; 650,000 compounds, 1% hits; PathHunter beta-arrestin GPR151 cells; in the data active means activation above about 4.9%;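 further: 0% = median of compound wells and 100% = cells with positive control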
Starred values were filed as active, the others as inactive.

SMILES	TEAD-YAP block	FBW7 act	MITF primary	GPR151 ag
O=C(Nc1ccc2c(c1)C(=O)NCCO2)c1ccc(Cl)cc1	-77.0	-0.2	-15.8	0.3
CCOC(=O)c1c(NC(=O)COc2c(C)cc(Cl)cc2Cl)sc2c1CCCC2	0.4	0.0	-5.2	0.0
COc1ccc(-c2noc(N3CCC(C(=O)O)CC3)n2)cc1	-1.9	-0.2	-2.2	1.5
Clc1cc2c(c3ncccc13)OCN(Cc1ccco1)C2	26.9	-0.3	33.0	-0.8
CCOC(=O)c1c(C)c(C(=O)NCCc2ccc(OC)c(OC)c2)c(C)n1C	0.9	-0.2	0.2	-0.2
COc1ccc(CC(=O)NCc2nnc(SCC(=O)Nc3nccs3)n2-c2ccccc2OC)cc1	16.1	-0.1	0.2	0.3
CC(C)[C@@H](CO)Nc1ccc2ncc(-c3cccc(CO)c3)n2n1	42.6*	-0.3	9.9	-0.2
COc1cc(Nc2nccc(Nc3ccc4c(c3)OCO4)n2)cc(OC)c1OC	33.5*	-0.1	2.9	2.3
COc1cc(Nc2ccnc(NCc3ccc4c(c3)OCO4)n2)cc(OC)c1OC	35.4*	-0.2	1.8	0.6
CC[n+]1ccccc1/C=C/c1ccc(N(C)C)cc1	47.1*	-0.3	1.0	2.5
COc1ccc(-n2ncc3c(Nc4cc(C)ccc4C)ncnc32)cc1	40.0*	0.0	-1.2	-1.9
NNC(=O)C(Cc1ccc(O)cc1)NC(=O)C(CO)NC(=O)OCc1ccccc1 (configuration not stated)	13.1	2.1*	8.7	-0.7
Cc1cnc(Nc2ccccc2)nc1Nc1ccc(N2CCOCC2)cc1	61.9*	-0.1	3.4	0.8
C=CCNC(=O)c1ccccc1N(Cc1ccccc1)S(=O)(=O)c1ccc(OC)cc1	54.5*	0.1	13.1	-1.4
COc1ccc(C=O)cc1OCc1cccc(Cl)c1	-0.3	0.6	1.7	-0.2
CCOc1ccccc1N1CCN(C(=O)C2CCN(Cc3ccccc3O)CC2)CC1	8.9	-0.2	62.0*	-1.0
Cc1ccc(N2C(=O)SC(Nc3ccc(I)cc3)C2=O)cc1 (configuration not stated)	-1.8	-0.1	-1.4	-1.0
O=C(NCc1ccco1)c1ncoc1-c1ccc2ccccc2c1	-39.0	-0.1	1.3	-0.7
CC(C)NC(=O)c1cc(=O)[nH]c2ccc(S(=O)(=O)N3CCCCCC3)cc12	4.3	0.5	10.4	-1.0
Cc1ccccc1C(=O)Nc1sc2c(c1C(=O)N1CCCCCC1)CCC2	-0.8	-0.1	7.4	0.2
O=C(O)CCC(=O)N1N=C(c2ccccc2)CC1c1ccccc1 (configuration not stated)	-7.2	1.9*	13.1	0.2
COc1cccc(C2=CC(c3ccc(OC)cc3OC)n3nnnc3N2)c1 (configuration not stated)	47.9*	-0.2	1.8	2.8
CN(C)CCn1c2ccccc2n2cc(-c3ccc(-c4ccccc4)cc3)nc12	-7.4	1.0	-0.3	-1.0
Cc1ccc(C(=O)Nc2nnc(SCC(=O)NCC3CCCO3)s2)cc1 (configuration not stated)	41.8*	0.1	-0.5	0.3
COc1ccc(-c2c(C)nn3c(NCc4ccncc4)cc(C)nc23)cc1	-7.4	4.0*	21.1	0.1
SMILES	TEAD-YAP block	FBW7 act	MITF primary	GPR151 ag
O=C(Nc1ccc(Br)cn1)c1ccccc1[N+](=O)[O-]	54.5*	-0.1	0.4	0.4
COc1ccc(Cl)cc1S(=O)(=O)NC(C)c1ccccc1 (configuration not stated)	-0.6	-0.1	0.8	0.6
Cc1ccnc(NC(=O)c2ccccc2Cl)c1	35.2*	0.7	12.9	-5.1
CCn1nnnc1SCC(=O)Nc1cccc(NC(C)=O)c1	-7.6	0.2	-13.1	-0.3
Cc1ccccc1-c1coc2cc(O)ccc2c1=O	-10.2	-0.2	-17.6	1.6
C=CCn1c(Sc2ccc([N+](=O)[O-])cn2)nnc1-c1ccc(OC)cc1	48.0*	0.0	-6.7	-0.3
CN(C)c1ccc(/C=N/Nc2ncnc3nc[nH]c23)cc1	60.4*	-0.1	-3.5	-1.3
Cc1ccc(-c2n[nH]c(C3CCN(CC(=O)NCc4ccccc4)CC3)n2)cc1	-39.6	0.0	-3.5	-0.7
C/C=C/C(=O)Nc1ccc(-c2ccc(NC(=O)/C=C/C)c(OC)c2)cc1OC	60.5*	0.6	8.4	-0.5
Cn1c(=O)n(Cc2ccccc2)c(=O)c2c1nc(NN)n2Cc1ccccc1	-11.7	0.0	-1.8	1.2
O=C(c1ccncc1)N1CCN(Cc2cccc(Oc3ccccc3)c2)CC1	7.2	0.8	35.4	-0.9
Cc1nc(N2CCCc3ccccc32)c2cc(C)sc2n1	45.5*	0.1	-13.0	0.0
COc1ccc(C(=O)Nc2noc3ccccc23)c(OC)c1	88.4*	-0.1	-4.1	-9.8
CCOCCn1c(=NC(=O)c2cccc(OC)c2OC)sc2ccccc21	74.2*	0.0	10.6	-4.6
Cc1cc(C(=O)COC(=O)c2cccnc2Cl)c(C)n1CC1CCCO1 (configuration not stated)	66.1*	0.0	13.2	-6.8
CCOC(=O)C1=C(c2ccccc2)N=c2s/c(=C\c3cccc(O)c3)c(=O)n2C1c1cc(C(C)C)c(OC)cc1C (configuration not stated)	3.8	0.9	-3.7	-0.8
CCCCOc1ccc(C2NC(=S)NC(C)=C2C(=O)OC)cc1 (configuration not stated)	11.6	-0.1	20.8	2.5
COc1ccc(C2(CC(=O)N(C)CC34CC5CC(CC(C5)C3)C4)CC(=O)N(C)C2=O)cc1 (configuration not stated)	-55.2	-0.1	-5.2	-0.3
CN=C1NC(=O)C(CC(=O)Nc2c(C)cc(C)cc2C)S1 (configuration not stated)	-3.4	0.0	-1.0	1.1
N#CCOc1ccc(C2NC(=O)c3ccccc3N2)cc1 (configuration not stated)	-11.5	0.1	-1.1	1.5
COc1ccc(-c2nsc(SCC(=O)Nc3ccc(F)cc3)n2)cc1	0.0	-0.2	19.9	-0.2
COc1cc2ncc(C(=O)c3ccc(C)cc3)c(N3CCC(C(N)=O)CC3)c2cc1OC	-8.3	0.6	-9.1	-2.2
Cc1ccc(NC(=O)CSc2nc3ccsc3c(=O)n2Cc2ccc3c(c2)OCO3)cc1	7.0	0.0	10.9	3.1
Cc1ccccc1-c1nc2cc(NC(=O)C(C)C)ccc2o1	66.0*	0.0	4.3	1.0
Clc1ccc2nc(N3N=C(c4cccs4)CC3c3ccccn3)nc(-c3ccccc3)c2c1 (configuration not stated)	-4.1	0.2	-0.9	1.8
Cc1[nH]n(-c2ccccc2)c(=O)c1C(N)=NC(=O)c1ccccc1	10.8	-0.1	-7.5	0.7
O=C(Nc1ccc(O)cc1C(=O)O)c1ccc([N+](=O)[O-])cc1	3.2	-0.4	51.8*	-0.7
N[C@H](Cc1ccc(Cl)cc1)c1nc2ncc(-c3cn[nH]c3)cc2[nH]1	9.9	-0.4	32.9	-0.3
C=CCc1cccc(/C=N/NC(=O)C[n+]2ccccc2)c1O	60.4*	-0.2	28.6	-0.9
CC1=NN(c2ccccc2)C(=O)/C1=C(/c1ccccc1)N1CCOCC1	40.2*	-0.1	-4.8	0.7

High-throughput results: PubChem BioAssay, The Scripps Research Institute Molecular Screening Center
